The source of these data is PubChem BioAssay (NCATS).

Results filed as inconclusive are left out. Activity calls are given as the source filed them. Calls come from the whole dose curve; as a rule, active = well fitted inhibition curve with a large enough effect; inconclusive = small, poorly fitted or top-dose-only effect; inactive = no such curve, though single readings can be large or run the other way.
Potency is the fitted concentration of half-maximal effect.

The assay in a line: BET inhibitor-based combinations targeting novel dependencies in MECOM-rearranged (r) AML: MV-4-11 cell line (AID 2202233).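 For viability, % of control: plate controls were DMSO for no effect and blank wells for full effect.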 Note: nearly all actives have a fitted effect of over 45% in size. Conditions: MV-4-11 AML viability, CellTiter-Glo luminescence, 48 h; series mostly up to 46 µM; viability, % of control: at the top concentration. Put shortly: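 Cells at 500/well were exposed for 48 hr to MIPE v5.0 drugs as 11-point dose curves. Viability was read by CellTiter-Glo luminescence and normalized to DMSO and empty-well controls. Activity was expressed as AUC and per-cell-line Z-AUC.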
On to `CN1C(=O)N[C@@H](Cc2c[nH]c3c(Cl)cccc23)C1=O`, for which the “viability, % of control” value was 101% (inactive). `CC[C@@H]1C(=O)N(C)c2cnc(Nc3ccc(C(=O)NC4CCC(N5CCN(CC6CC6)CC5)CC4)cc3OC)nc2N1C(C)C` (some centres undefined): the Potency is 118 nM (active). Same read-out and setting: the value for `CN1CCN(c2ccc(OC(F)(F)F)c(Nc3ncc4c(n3)-c3c(c(C(N)=O)nn3CCO)CC4)c2)CC1` was 93.4 nM (active).

With `Cc1ccc2c(c1)C(=O)[C@]1(O)CCN(c3ccccc3)C1=N2`, the Potency was 23500 nM (active).

Take `NCCOc1cc(C(=O)Nc2cc(OCCN)c3ccccc3n2)nc(C(=O)Nc2cc(OCCN)c3ccccc3n2)c1`: the Potency is 16600 nM (active). With `C=CC(=O)Nc1cccc(Sc2nc(Nc3ccc(N4CCN(C)CC4)cc3)ncc2Cl)c1`, the Potency is 2950 nM (active).

Regarding `CC(C)c1nn(-c2c(Cl)cccc2Cl)c2nc(Cc3ccc(OCCO)cc3)[nH]c(=O)c12`, the Potency is 41.7 nM (active). Turning to `COc1ccc(-c2c(-c3ccc(O)cc3O)n[nH]c2C)cc1`, the “viability, % of control” value is 7.4% (inactive). Consider `FC(F)(F)c1ccc(/C=C/c2nc(COc3ccc(CCCCn4ccnn4)cc3)co2)cc1`, for which the Potency was 29.5 nM (active). Consider `O=C(Nc1ccc(Oc2ccnc3[nH]ccc23)c(F)c1)c1cccn(-c2ccc(F)cc2)c1=O`, for which the Potency is 29.5 nM (active). As to `CNC(=O)c1nn(C)c2c1C(C)(C)Cc1cnc(Nc3ccc(N4CCN(C)CC4)cc3)nc1-2`, the Potency is 132 nM (active).

Regarding `COc1cccc2c1c(O)c(C(=O)N(C)c1ccc(C(F)(F)F)cc1)c(=O)n2C`, the “viability, % of control” value was 82% (inactive). For the compound `CCOC(=O)c1ccnc(CNCC(=O)N(CC)CCN(C)C)c1`, the “viability, % of control” value is 36.1% (inactive). Regarding `CCS(=O)(=O)N1CCN(c2ccc(Nc3ncc(C(N)=O)c(NC4CC4)n3)cc2)CC1`, the Potency is 417 nM (active).
